Screening data from PubChem BioAssay.
Rows were chosen to be rich in hits. Some 6% of all compounds tested hit in one or more screens of this group.
D1 ag: Allosteric Agonists of the Human D1 Dopamine Receptor: qHTS. HEK293 T-REx D1 cells, calcium flux, agonist mode. activation, % at 2 µM. 360,000 tested, 1% active; in the data active = activation above about 30%; also: 0% is about no effect
Target sequence (P21728 whole entry, looked up): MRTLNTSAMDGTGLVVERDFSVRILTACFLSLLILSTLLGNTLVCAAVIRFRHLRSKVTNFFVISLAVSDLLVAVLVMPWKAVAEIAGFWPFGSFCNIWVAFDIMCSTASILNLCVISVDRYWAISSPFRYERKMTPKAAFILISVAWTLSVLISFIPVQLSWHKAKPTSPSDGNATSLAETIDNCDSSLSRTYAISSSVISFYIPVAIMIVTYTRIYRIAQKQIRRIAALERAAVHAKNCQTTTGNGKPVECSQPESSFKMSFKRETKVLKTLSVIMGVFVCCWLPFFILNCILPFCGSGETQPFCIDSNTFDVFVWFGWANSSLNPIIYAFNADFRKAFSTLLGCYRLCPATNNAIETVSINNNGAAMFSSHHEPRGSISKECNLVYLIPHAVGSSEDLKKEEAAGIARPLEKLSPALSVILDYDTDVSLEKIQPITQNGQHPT
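Agonism was scored from calcium flux recorded over 180 s (1 read/s) after pintool compound addition, following a 10-cycle baseline. Cells were inducible force-coupled HEK293 TREx D1, plated overnight at 30 C and loaded with no-wash calcium dye.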
D3 antag: qHTS of D3 Dopamine Receptor Antagonist: qHTS. AID 652054, 2013. D(3) dopamine receptor (Homo sapiens), P35462. D3R cells, DiscoveRx beta-arrestin luminescence, antagonist mode; active compounds read low. max response, negative = inhibition, %. 360,000 tested, 2.5% active; in the data active = max response below about -50%; inconclusive = no clear call, values can overlap the other calls; also: % is scaled to controls: 0 for no effect and ±100 for the full control effect
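Cells plated overnight at 1500 cells/well, then exposed to library compounds with dopamine controls for 90 minutes at 37 degrees C. DiscoveRx reagent added for 30–60 minutes at room temperature; luminescence read, quantitative HTS format.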
D3 ag: qHTS of D3 Dopamine Receptor Agonist: qHTS | D(3) dopamine receptor (Homo sapiens), P35462 | D3R DiscoveRx beta-arrestin cells, luminescence, 90 min | max activation, % | 410,000 tested, 0.58% active | AID 652048, 2013; in the data active = max activation above about 30%; also: 0% is about no effect
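Agonist-mode cell screen: cells plated at 1500/well and incubated overnight at 37 °C, then exposed to library compounds for 90 min at 37 °C. Detection reagent was added for 30–60 min at room temperature, and luminescence was read.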
D1 antagonist: Antagonist of Human D 1 Dopamine Receptor: qHTS | HEK293 TREx D1 cells, calcium flux, dopamine EC80; active compounds read low | 360,000 tested, 3.2% active | activity change, negative = inhibition, % at 10 µM; in the data active = activity change below about -30%; also: % is scaled to controls: 0 for no effect and ±100 for the full control effect
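Allosteric or orthosteric antagonism assessed as attenuation of the calcium response to EC80 dopamine, added 180 s after compound, in induced HEK293 Trex D1 cells loaded with no-wash calcium dye.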
D1 PAM: Potentiators of Human D1 Dopamine Receptor: qHTS; D(1A) dopamine receptor (Homo sapiens), P21728; HEK293 TREx D1 cells, calcium flux, dopamine EC20 potentiation; potentiation, % at 10 µM; 360,000 tested, 0.036% active; AID 504651, 2011; in the data active = potentiation above about 30%; also: 0% is about no effect
* marks the source's active call; other numbers are inactive results; ? = inconclusive; nt = not tested or not shown.

SMILES	D1 ag	D3 antag	D3 ag	D1 antagonist	D1 PAM
CCCS(=O)(=O)NC(=O)C1(C)CCCN(C(=O)c2cc(-c3cccs3)oc2C)C1 (centres undefined)	nt	24	5	nt	nt
CCC(=O)NC(c1cccs1)c1cc([N+](=O)[O-])c2cccnc2c1O (centres undefined)	4	-69*	-23	26	0
c1ccc(-c2nnc(SCCC3OCCCO3)o2)cc1	nt	13	103*	nt	nt
CCOC(=O)N1CCN(C(=O)CN(Cc2ccccc2)S(C)(=O)=O)CC1	2	-20	7	-8	-5
CCN1C(=O)[C@H]2[C@@H](c3ccc(C(F)(F)F)cc3)N[C@]3(CCCN(Cc4ccc(F)cc4)C3=O)[C@H]2C1=O	nt	-2	-4	nt	nt
COC(=O)CN=C1OC(=O)N2C(=O)C3=C4[C@@H](C[C@H]5C(=O)N(c6ccccc6)C(=O)[C@H]5[C@H]4[C@@]12Cc1ccccc1)[C@H]1C(=O)N(c2ccccc2)C(=O)[C@H]1[C@H]3C	3	15	-2	-5	0
O=[N+]([O-])c1ccc(CN2CCN(Cc3c[nH]c4ccccc34)CC2)cc1	21	?	-23	-72*	-7
COCCOCCn1c(/C=C/c2ccccc2)nc2ccccc21	0	1	-5	-1	1
CCOC(=O)c1ccc(NC(=O)CSc2cc(=O)n(CC)c3ccccc23)cc1	6	nt	-2	-11	2
O=[N+]([O-])c1ccccc1S(=O)(=O)N(CC(O)CN1CCCCC1)c1ccccc1 (centres undefined)	2	-18	-23	5	3
COc1cc2oc(=O)cc(CN3CCN(c4ccccc4OC)CC3)c2cc1Cl	nt	-50*	-1	nt	nt
CCOC(=O)c1nnn2c1nc(N1CCN(C)CC1)c1ccccc12	2	15	-6	-23	4
CCOC(=O)c1c(N2C(=O)Nc3ccccc3N2O)n[nH]c1-c1cccc(Cl)c1	-2	5	6	-1	-6
Cc1cc2ccccc2n1CCNC(=O)c1ccccc1F	1	nt	-7	-23	-3
CC(=O)N=c1sc(S(N)(=O)=O)nn1C	2	-121*	-91	14	-4
CC#CC[N+](C)(C)CCCCCCCCCCCC	34*	4	-4	6	3
COc1cc(C)c(S(=O)(=O)N2CCOCC2)cc1C	-2	-85*	-1	-3	-3
CCOc1ccc(CNC(=O)C2CCN(c3nnc(-n4c(C)ccc4C)s3)CC2)cc1	7	nt	3	-3	-4
CCCCc1ccc(NC(=O)CN(C)CC(=O)Nc2ccccc2Cl)cc1	8	-3	3	-15	3
Cc1nc(N2CCN(c3ccccc3O)CC2)c2c(-c3ccccc3)csc2n1	1	115	32*	13	2
O=C(Cn1c(-c2cccs2)cc2cc(F)ccc21)N1CCN(c2ccccc2)CC1	1	nt	9	6	-1
CCCN1CC=C2C(C#N)=C(N)C(C#N)(C#N)C(c3cccc(OC)c3OC)C2C1 (centres undefined)	34*	?	3	-3	0
COc1ccc(C)cc1NC(=O)C(OC(=O)c1ccc([N+](=O)[O-])o1)c1ccccc1 (centres undefined)	0	-24	-2	-48*	0
Cn1c(N)c(C(=O)Nc2ccccc2)c(=O)[nH]c1=O	nt	1	36*	nt	nt
NC(=O)c1ccccc1NC(=S)NC(=O)CCc1ccccc1	3	?	-14	-74*	1
CCc1cc(C(=O)NNC(=O)CCN2CCN(c3ccccc3)CC2)sc1C	0	-63*	6	-28	-11
N#CC1(NC(=O)COC(=O)/C=C/c2ccc3ccccc3n2)CCCCC1	5	-8	2	-50*	-13
CC1(c2ccccc2Cl)NC(=O)N(CC(=O)Nc2ccc3c(c2)OCO3)C1=O (centres undefined)	1	-71*	2	4	0
CC(C)c1ccc(CN2CCC(n3nccc3NC(=O)C3CCCC3)CC2)cc1	nt	12	1	nt	nt
